This is a sample that favours compounds with a hit; in the whole collection about 1.9% have one here.
Pin1 inh – blocks the human prolyl isomerase Pin1; Q13526; Pin1 FP peptide displacement, HiFluor488, 10 min; Potency, µM (titrated, usually from 115 µM), hits mostly inhibitors; 390,000 tested, 0.009% active; active means well fitted inhibition curve with a large enough effect in the polarisation, with a control signal flat, not every such curve was filed as active; inconclusive means small, poorly fitted or top-dose-only effect, or effect the other way, or a change in a side signal; inactive means no such curve, though single readings can be large or run the other way; the % refers to the polarisation
Integrin act MD – integrin-mediated muscular dystrophy alleviation activation; alpha7betagal myoblasts, beta-gal FDG fluorescence, 48 h; Potency, µM (titrated, usually from 38.3 µM), usual class: activators; 350,000 tested, 0.064% active; further: nearly all actives have a fitted effect of over 60% in size
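alpha7betagal+/- myoblasts (passage 13, 250/well) treated 48 h at 37C with compounds at 1:260 dilution of DMSO stock. Lysed, then beta-galactosidase activity read as FDG fluorescence (ex 480/em 540) after 30 min, with pre-read for autofluorescence.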
IL-2 act – activates IL-2 in a cell-based reporter assay; AID 652025; activation, % (series mostly up to about 46 µM); 360,000 tested, 0.065% active; IL-2 activation reporter assay, cell-based qHTS; stimulated with anti-CD3/CD4/CD28 beads; in transgenic mouse T cells; in the data active means activation above about 50%; inconclusive means mostly about 30% to 49%
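EGFP and DsRed fluorescence is measured by plate cytometry in unstimulated transgenic mouse T cells exposed to compound for 60 minutes, then stimulated 18 hours at 37 degrees C with anti-CD3/anti-CD4 beads plus anti-CD28.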
ClpP mod – qHTS Assay for Activators of ClpP | ATP-dependent Clp protease proteolytic subunit (Bacillus subtilis (strain 168)), P80244 | purified B. subtilis ClpP, FRET peptide cleavage, 20 min | Potency, µM (top dose mostly 57.5 µM) | 340,000 tested, 1.9% active | AID 651965, 2013; active means well fitted falling curve with a large enough effect; inconclusive means small, poorly fitted or top-dose-only effect; inactive means no such curve, though single readings can be large or run the other way; further: the source files actives as falling curves though it sought activators and does not explain the sign; nearly all actives have a fitted effect of over 65% in size
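FRET quenching reversal measured ClpP activation: 10 microg/mL B. subtilis ClpP at pH 8 with the FRET-FV decapeptide, read at 430 nm after 320 nm excitation. The 20-min minus 0-min signal was scaled between DMSO/no-enzyme wells and ADEP (5.8 microM final).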
USP2a block – USP2a (human) protease inhibition; 330,000 tested, 0.01% active; USP2 core, Ub-CHOP2 coupled fluorogenic reporter, 485/531; O75604; Potency, µM (titrated, usually from 38.3 µM), most hits filed as inhibitors; AID 463254
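Cell-free coupled assay: 10nM USP2 core preincubated 30min RT with compound in Tris-HCl pH 8.0/CaCl2/CHAPS buffer, then 25nM Ub-CHOP2 and 25nM reporter substrate; fluorescence (Ex 485/Em 531) read after 60min RT, normalized to NEM inhibition, concentration-response curves fitted.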
PKM2 activator – increases activity of human pyruvate kinase M2. P14618. 260,000 tested, 0.34% active. purified PKM2, Kinase-Glo ATP luminescence, activation; response scale: 0% is enzyme alone, no compound. Potency, µM (highest dose often 57.5 µM), most hits filed as activators; further: nearly all actives have a fitted effect of over 55% in size
Target sequence (P14618 whole entry, looked up): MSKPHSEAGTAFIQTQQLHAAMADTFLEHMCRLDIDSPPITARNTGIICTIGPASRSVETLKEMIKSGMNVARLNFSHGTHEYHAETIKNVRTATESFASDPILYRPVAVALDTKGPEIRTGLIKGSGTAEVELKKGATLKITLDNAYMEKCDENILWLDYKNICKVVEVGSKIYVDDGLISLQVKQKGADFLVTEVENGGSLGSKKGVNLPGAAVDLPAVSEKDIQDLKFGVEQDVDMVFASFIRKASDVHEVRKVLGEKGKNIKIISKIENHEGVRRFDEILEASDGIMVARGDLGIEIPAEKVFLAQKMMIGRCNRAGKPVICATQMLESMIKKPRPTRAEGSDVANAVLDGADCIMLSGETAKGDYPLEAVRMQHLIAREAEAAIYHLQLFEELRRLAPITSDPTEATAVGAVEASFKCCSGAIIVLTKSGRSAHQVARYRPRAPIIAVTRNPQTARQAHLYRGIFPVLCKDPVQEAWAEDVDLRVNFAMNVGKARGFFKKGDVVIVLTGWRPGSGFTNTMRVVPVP
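Purified hPK-M2 (>95%) run at intermediate activity with 0.1 mM ADP and 0.5 mM PEP in 50 mM imidazole pH 7.2, KCl, MgCl2; 1 h room temperature. ATP formed read by Kinase-Glo luminescence; normalized to uninhibited and no-enzyme controls.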
A number is an active result; ! = a repeat was not active. Unless noted, the call rests on the fitted dose curve; in most records, active means well fitted curve in the direction sought with a large enough effect; inconclusive means small, poorly fitted or top-dose-only effect, or another doubt; inactive means no such curve, though single readings can be large; an effect the other way counts as inactive or inconclusive.

How did CC(=O)N1N=C(c2cccnc2)CC1c1ccccc1O (centres undefined) do in these assays?
Pin1 inh: inactive; Integrin act MD: inactive; IL-2 act: inactive; USP2a block: inactive; PKM2 activator: 5µM

What do the screens show for `Cc1cccc(N2CCc3c2nc2ccccc2c3N)c1`?
Pin1 inh: inactive; Integrin act MD: inactive; IL-2 act: inactive; ClpP mod: 25µM!; USP2a block: inactive; PKM2 activator: inactive

How did C=C(CC1(C(C)NP(=O)(c2ccccc2)c2ccccc2)CC1)c1ccccc1 (centres undefined) do in these assays?
PKM2 activator: inactive

What do the screens show for `CC(=O)Nc1ccc(N(C(=O)Cn2nnc3ccccc32)C(C(=O)NC2CCCC2)c2ccc(O)c(O)c2)cc1` (centres undefined)?
Pin1 inh: inactive; Integrin act MD: inactive; IL-2 act: inactive; USP2a block: inactive; PKM2 activator: inconclusive

Results for COc1cccc([C@@]2(O)CCCC[C@@H]2CN(C)C)c1 ?
Pin1 inh: inactive; Integrin act MD: inactive; IL-2 act: inactive; USP2a block: inactive; PKM2 activator: inactive

Results for CC(=O)N1N=C(c2c(O)n(C)c(=O)n(C)c2=O)CC1c1ccccc1 (centres undefined) ?
Pin1 inh: inactive; Integrin act MD: inactive; IL-2 act: inactive; ClpP mod: inactive; USP2a block: inactive; PKM2 activator: inactive

What do the screens show for `C=CCOC(=O)c1ccccc1N`?
Pin1 inh: inactive; IL-2 act: inactive; ClpP mod: inactive; USP2a block: inactive

What do the screens show for `CCOC(=O)c1ncn2c1CN(C)C(=O)c1cc(N=[N+]=[N-])ccc1-2`?
PKM2 activator: inactive

Results for c1ccc(C(c2ccccc2)N2CCN(c3ccc4ccccc4n3)CC2)cc1 ?
Pin1 inh: inactive; Integrin act MD: inactive; IL-2 act: inactive; ClpP mod: 18µM; USP2a block: inactive; PKM2 activator: inactive

What do the screens show for `CCC1(CC(C)C)C(=O)NC(=S)NC1=O`?
Pin1 inh: inactive; Integrin act MD: inactive; IL-2 act: inactive; ClpP mod: inactive

Results for O=C(C1CCCN(S(=O)(=O)c2cccc3nsnc23)C1)N1CCN(c2cccc(Cl)c2)CC1 (centres undefined) ?
Pin1 inh: inconclusive; ClpP mod: inactive

What do the screens show for `CCCC1(CC(C)C)C(=O)NC(=S)NC1=O`?
Pin1 inh: inactive; Integrin act MD: inactive; IL-2 act: inactive; ClpP mod: 28µM

What do the screens show for `COCCn1cc(C(=O)N2CCC3(CC2)OCCO3)c2c3ccccc3n(C)c2c1=O`?
Pin1 inh: inactive; Integrin act MD: inactive; IL-2 act: inactive; ClpP mod: 20µM; USP2a block: inactive; PKM2 activator: inactive

How did Nc1ccccc1C(=O)OCCOc1ccccc1 do in these assays?
Pin1 inh: inactive; Integrin act MD: inactive; IL-2 act: inactive; ClpP mod: 28µM; USP2a block: inactive; PKM2 activator: inactive

Results for COc1cccc(C2(O)CCSCC2CN(C)C)c1 (centres undefined) ?
Pin1 inh: inactive; Integrin act MD: inactive; IL-2 act: inactive; ClpP mod: 3.5µM; USP2a block: inactive; PKM2 activator: inactive

How did COc1cccc(NC(=O)CSC2=Nc3ccccc3C3=NC(CCC(=O)NCCc4ccccc4)C(=O)N23)c1 (centres undefined) do in these assays?
Pin1 inh: inactive; ClpP mod: inactive

Results for CCCc1cc2c(n1Cc1cccc(Cl)c1)C(C)C1CN(C(=O)c3ccccc3)C(C)(C(=O)OC)C21 (centres undefined) ?
PKM2 activator: inactive

Results for COc1ccc(Cl)cc1NC(=O)C1CCN(c2nnc(C)c3c(C)n(-c4ccccc4)nc23)CC1 ?
Pin1 inh: inactive; ClpP mod: 28µM

What do the screens show for `Cc1ccc(C(=O)CN2CCOCC2)cc1`?
ClpP mod: inactive

Screening data deposited in PubChem BioAssay by National Center for Advancing Translational Sciences (NCATS).
